The record followed here is PubChem BioAssay AID1117359 (Southern Research Institute, 2015).

SMILES strings stand for the structures. In all, about 1,500 compounds went through this assay and about 460 (31%) were called active. A selection follows. Entries with a potency or affinity are not part of this list. A number with no mark means an inactive call.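 Rule for the calls: active = viability at or below 80% at any tested concentration, marking the compound as toxic; inactive = the rest.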

The nature of the assay: viability loss in THP-1 monocytes – THP-1 cells, cytotoxicity control for Vif-APOBEC3G degradation inhibitor project, dose response (AID 1117359). Particulars: THP-1 viability, CellTiter-Glo luminescence, 72 h; series mostly up to 40 µM; viability: at the top concentration. A general note: In ATP-based viability assays light output follows the ATP content of the culture.
Consider `O=C(O)/C=C/c1ccc(S(=O)(=O)N2CCN(CCN3C(=O)C4C5C=CC(C5)C4C3=O)CC2)cc1` (configuration not stated), for which the “viability” value is 105%.
In the case of `O=S(=O)(O)c1cccc2c(N=Nc3ccc(O)c4ncccc34)cccc12` it was 112%; in that of `O=[N+]([O-])c1cc2ccccc2c(O)c1O`, 105%.
As for `CN(CC(=O)Nc1ccccc1Cl)C(=O)Cn1cc(C(F)(F)F)cc(Cl)c1=O`, the figure is 98.7%.
In the case of `Cc1[nH]c(=O)nc(NN=Cc2ccc(Cl)cc2)c1C(=O)Nc1ccc(Cl)cc1`, the “viability” value was 94.2%.
In the case of `CC(=C/C(=O)O)/C=C/c1ccc(Cl)o1` it was 104%.
As to `COc1ccccc1C(=O)Nc1ccc(-c2nnc(SCC(=O)O)n2C)cc1`, the “viability” value was 96.2%.
As for `O=C(CSc1nnc(-c2ccco2)c(-c2ccco2)n1)Nc1ccccc1`, the figure is 80.2%; as for `O=[N+]([O-])c1ccc(-c2c[nH]c(=S)[nH]2)cc1`, 103%.
In the case of `CCOc1ccc(/C=C2\NC(=S)NC2=O)cc1` it was 96.2%.
As for `COc1ccc(-c2cc(-c3ccco3)[nH]c(=O)c2C#N)cc1`, the figure is 101%; as for `CC1CCC/C(=C\Nc2ccc(C(=O)O)c(O)c2)C1=O` (configuration not stated), 107%; as for `CCNC(=O)COC(=O)c1cc(-c2ccco2)nc2ccccc12`, 96.2%.
`CN(C)[C@@H]1C(=O)C(C(=O)NCN2CCCC2)=C(O)[C@@]2(O)C(=O)C3=C(O)c4c(O)cccc4[C@@](C)(O)C3CC12` (some centres not stated): the “viability” value is 88.8%.
In the case of `Cc1cc(/C=C2\SC(=S)NC2=O)c(C)n1C`, the “viability” value is 83.5%.
In the case of `COC(=O)Cc1ccc(NC(=S)NNC(=O)C2CC2)cc1` it was 94.8%.
As for `O=c1[nH][nH]c(=O)c2nc(Nc3ccccc3)ncc12`, the figure is 93.8%.
In the case of `CCN(CC)c1ccc(C=Nc2ccc(N(C)C)cc2)c(O)c1` it was 92.7%; in that of `Cc1ccccc1NC(=O)Cc1nc(COC(=O)Cc2ccccc2F)cs1`, 110%.
On to `CN(C)c1ccc(/C=C/C#N)cc1`, for which the “viability” value is 84.6%.
Turning to `CCCc1cc(=O)[nH]c(SCC(=O)c2c(C)[nH]c3ccccc23)n1`, the “viability” value was 116%.
As for `COc1ccc(NC(=O)CSc2nc3c(cc2C#N)CN(C)CC3)cc1`, the figure is 81.2%; as for `COc1ccc(NC2=NC(C)(CO)CS2)cc1` (configuration not stated), 105%; as for `COc1ccc(NC(=O)CCCSc2ccccc2)cc1`, 110%.
In the case of `CCOC(=O)/C(=C\c1ccccc1)NC(=O)c1ccccc1` it was 101%; in that of `Cc1ccc(C2C(C#N)=C(N)Oc3c2oc(CO)cc3=O)o1` (configuration not stated), 98.5%; in that of `COc1ccc2cc(C3C(C#N)=C(N)OC(C)=C3C(C)=O)c(Cl)nc2c1` (configuration not stated), 96.4%.
Consider `NS(=O)(=O)c1ccc(CCNC2CC(=O)N(Cc3ccccc3)C2=O)cc1` (configuration not stated), for which the “viability” value is 101%.
In the case of `CN(Cc1cn(C)nc1-c1cccc(Cl)c1)Cc1nccn1C` it was 97%.
In the case of `Nc1ccc(N2CCN(CCCCN3C(=O)C4CCCN4C3=O)CC2)cc1` (configuration not stated) it was 87.8%; in that of `Nc1cc(C(=O)O)ccc1N1CCCCC1`, 83.3%; in that of `O=C(CN1C(=O)NC(c2ccc(F)cc2)C1=O)Nc1ccc2c(c1)OCCO2` (configuration not stated), 103%.
`COc1cccc(NC(=O)N2CCN(c3nnnn3-c3ccccc3)CC2)c1`: the “viability” value is 86.7%.
For `O=C(Cn1c(=O)oc2ccccc21)N1CCN(S(=O)(=O)c2ccccc2)CC1`, the “viability” value was 98.3%.
As for `CC(C)(C)c1ccc(NC(=S)NCc2cccnc2)cc1`, the figure is 103%.
Consider `O=S(=O)(c1ccc(OCC(O)CN2CCC(Cc3ccccc3)CC2)cc1)N1CCOCC1` (configuration not stated), for which the “viability” value is 91.8%.
For `C/C(=N\NC(=O)c1cnccn1)c1ccc([N+](=O)[O-])cc1`, the “viability” value was 107%.
In the case of `N/C(=N\OC(=O)COc1ccc([N+](=O)[O-])cc1)c1cccnc1` it was 109%; in that of `O=C1CC(Nc2ccc(N3CCOCC3)cc2)C(=O)N1Cc1ccccc1` (configuration not stated), 111%; in that of `Cc1cc(SCC2=NNC(=O)C2)c(Cl)cc1Cl`, 104%.
As for `CCCCc1nc2sc3c(=O)[nH]cnc3c2c2c1CCCC2`, the “viability” value was 105%.
As for `CC(C)Cc1nc2oc3c(NCC(C)O)ncnc3c2c2c1CCCC2` (configuration not stated), the figure is 85.5%; as for `CCCCc1cc(C(=O)Cc2ccccn2)c(O)cc1O`, 90.9%.
In the case of `COc1ccc(C(=O)OCC(=O)c2c(N)n(C)c(=O)n(C)c2=O)cc1OC`, the “viability” value was 87.8%.
In the case of `NC(=O)C1Cc2ccccc2CN1C(=O)c1nn(Cc2ccccc2)c(=O)c2ccccc12` (configuration not stated) it was 97.3%; in that of `Cc1cccc2nc(C(=O)Nc3cccc(C(=O)NC4CC4)c3)cn12`, 96.1%.
In the case of `Cc1onc(-c2ccccc2)c1CNC(=O)C1COc2ccccc2O1` (configuration not stated) it was 81%.
With `O=C(O)Cc1ccc(N=Nc2c(O)c(C(=O)O)cc3ccccc23)cc1`, the “viability” value is 120%.
For the compound `Nc1cccc2cc(S(=O)(=O)O)ccc12`, the “viability” value was 104%.
As for `O=C1CC(N2CCOCC2)C(=O)N1c1ccc(Cl)cc1` (configuration not stated), the “viability” value was 95.9%.
As for `O=C(O)c1ccc2c(c1)C1C=CCC1C(c1ccncc1)N2` (configuration not stated), the figure is 95.9%; as for `S=C1NC2(CCCCCC2)N=C1c1ccccc1`, 124%.
As for `CC(NC(=O)c1ccco1)C1CCCO1` (configuration not stated), the figure is 106%; as for `S=c1[nH]nc(Cn2nnc3ccccc32)n1-c1ccccc1`, 96.5%.
As for `COc1cc(/C=C(\CC(=O)O)c2nc3ccccc3s2)cc(OC)c1O`, the figure is 81.9%.
As to `COc1cc(/C=N/NC(=O)c2ccc(NS(=O)(=O)c3cccs3)cc2)cc(OC)c1O`, the “viability” value was 93.2%.
As for `COc1ccccc1/C=C/C=C1N=C(/C=C/c2ccc(Cl)cc2)OC/1=O`, the figure is 87.7%; as for `C/C=C/c1ccc(OCC(=O)N2CCc3cc(OC)c(OC)cc3C2)c(OC)c1`, 87.1%.
As for `CCc1ccccc1NC(=O)N1CCc2ccccc21`, the figure is 88.4%; as for `CCN1CNC(=S)N(CCc2ccccc2)C1`, 102%; as for `Cc1cc(C)n2nc(C(=O)OCC(=O)N(C)CC(=O)Nc3ccc(F)cc3)nc2n1`, 84.1%.
Take `CCN1CCN(C(=O)CN(C)S(=O)(=O)c2ccc(OC)c(C)c2)CC1`: the “viability” value was 87.7%.
In the case of `CCOC(=O)CNC(=O)Cn1cnc2c(nnn2-c2ccc(F)cc2)c1=O`, the “viability” value is 97.2%.
Turning to `COC/C=C/C1=CC2=CC(=O)C(C)(OC(=O)C3CCCC3)C(=O)C2=CO1` (configuration not stated), the “viability” value is 100%.
In the case of `Clc1ccccc1N=Nc1ccccn1` it was 89.9%; in that of `CCOC(=O)C1CCCC12Nc1cccc3cccc(c13)N2` (configuration not stated), 84.6%.
In the case of `COc1cc(OC)c2c(c1O)OC(c1ccccc1)CC2=O` (configuration not stated) it was 105%.
As for `Cc1noc(C)c1COc1ccc(C(=O)OCC(=O)N2c3ccccc3NC(=O)C2(C)C)cc1`, the figure is 102%; as for `CCOc1ccc(NC(=O)C2CCCN(S(=O)(=O)c3c(C)nn(C)c3C)C2)cc1` (configuration not stated), 93%; as for `CC(=O)c1sc(C(=O)O)c(-c2ccco2)c1-c1ccco1`, 115%.
For the compound `Cc1cc(CN2C(=O)c3ccccc3C2=O)cc(N2CCOCC2)c1`, the “viability” value is 84%.
As for `O=C(CCN1C(=O)c2ccccc2C1=O)NCc1ccco1`, the figure is 108%.
In the case of `CCCC(=O)C1=C(N(C)c2ccccc2)CC(C)(C)CC1=O`, the “viability” value is 99.3%.
In the case of `O=C(Nc1cccnc1)c1sc(Nc2ccccc2F)nc1-c1ccccc1` it was 89%; in that of `O=C(COc1ccccc1Cl)c1ccc[nH]1`, 94.5%; in that of `C/C(=N\n1c(C)nc2ccccc2c1=O)c1ccc(C)o1`, 108%.
Turning to `COc1ccc(N=C2NC(=O)/C(=C\C=C\c3ccco3)S2)cc1`, the “viability” value was 101%.
As for `O=C1NN(c2cccc(Br)c2)C(=O)/C1=C\c1ccccc1`, the figure is 93.1%.
In the case of `O=C(O)C(Cc1ccccc1)N1C(=O)/C(=C/C=C/c2ccco2)SC1=S` (configuration not stated) it was 106%; in that of `COC(=O)C1=C(C)N(Cc2ccccc2)C(=O)/C1=C\c1ccco1`, 90.4%; in that of `O=C1/C(=C\c2ccco2)NC(=S)N1c1ccccc1`, 91.4%.
Regarding `O=C(O)c1cc(N2N=C(C(F)(F)F)/C(=C/C=C/c3ccco3)C2=O)ccc1Cl`, the “viability” value is 99.9%.
In the case of `O=C(Nc1ccc(Cl)cc1)Nc1ccc(N2CCC(C(F)(F)F)CC2)nc1` it was 97.4%; in that of `CC1CC(C)CN(C(=O)CSCC(=O)O)C1` (configuration not stated), 96.8%; in that of `Cn1c(C(=O)N[C@@H](C(=O)O)c2ccccc2)cc2cc(Cl)ccc21`, 98.7%.
On to `C#Cc1ccc([C@H]2C=C(C(=O)N3CCOCC3)O[C@@H](OCc3ccc(CO)cc3)C2)cc1`, for which the “viability” value is 98.9%.
As for `Cc1cc(=O)n2nc(N3CCCC(C(=O)NC4CCC(C)CC4)C3)sc2n1` (configuration not stated), the figure is 91.6%.
As for `O=C(O)Cc1cccc(=O)c(O)c1C(=O)O`, the figure is 92.9%; as for `COc1cc(NC(=O)c2noc3c2CCC3)c(OC)cc1Cl`, 85.2%.
In the case of `CCOC(=O)C(=O)NCc1ccc(/C=C2/N=C(C)C(C(=O)OCC)=C2O)o1` it was 101%.
For the compound `CN(C)c1nc(OCCNC(=O)COc2ccc(Cl)cc2Cl)nc(N2CCOCC2)n1`, the “viability” value is 95.2%.
In the case of `CC(=O)c1ccc(-c2nnc(CCC(=O)N(C)Cc3c(C)nc4ccccn34)o2)s1`, the “viability” value is 104%.
In the case of `CC(=O)Nc1nnc(-c2c(-c3c(Cl)cccc3Cl)noc2C)o1` it was 95.8%.
In the case of `CC1CCC/C(=C\Nc2ccc(O)cc2)C1=O` (configuration not stated) it was 94.1%; in that of `CCC1CCC2(CC1)NC(=O)N(CC(=O)Nc1ccc(OC)c(Cl)c1)C2=O` (configuration not stated), 109%; in that of `C=C(C)C(=O)Nc1cccc(C2=NOC3(C2)C[C@H](C(N)=O)N(C(=O)COc2ccc(Cl)cc2)C3)c1` (some centres not stated), 95.8%.
As for `Cc1nc2nc(-c3ccco3)nn2c(C)c1Cl`, the figure is 101%; as for `CC(=O)Nc1ccc(N=Nc2ccccc2)cc1`, 88.4%.
As for `O=S(=O)(O)c1cc(O)c2ccc(Nc3ccccc3)cc2c1`, the “viability” value was 100%.
As for `CCn1c(SC(C)C(=O)O)nc2sc3c(c2c1=O)CCC3` (configuration not stated), the figure is 104%; as for `COc1ccc(N/N=C(\C#N)C(=N)SCc2ccccc2)cc1`, 105%.
In the case of `CC(=O)c1ccccc1NC(=O)COC(=O)CN1C(=O)C2CCCCC2C1=O` (configuration not stated) it was 85.4%; in that of `Cc1cc2cc3c(=O)[nH]c(=O)nc-3n(CC(O)C(O)C(O)CO)c2cc1C` (configuration not stated), 89.7%; in that of `CN(CCO)CC(O)CN(c1ccccc1)c1ccccc1` (configuration not stated), 103%.
In the case of `Oc1cc2c(cc1O)[C@H]1c3ccc(O)c(O)c3OC[C@@]1(O)C2` it was 103%.
For the compound `C(=C\c1ccco1)/c1ccc2ccccc2n1`, the “viability” value is 89.1%.
As for `O=C(O)c1ccc(-n2cccc2/C=C2/NC(=O)N(c3cccc(Cl)c3)C2=O)cc1`, the figure is 101%; as for `O=C(O)c1ccc(-n2cccc2/C=C2/NC(=O)N(c3ccccc3)C2=O)cc1`, 103%; as for `COc1ccc(CCN2CC(C(=O)NCC(c3ccccc3)N(C)C)CC2=O)cc1OC` (configuration not stated), 113%.
As for `CN1CCN(C(=O)c2ccc(N(C)S(=O)(=O)c3cccs3)cc2)CC1`, the figure is 108%.
Consider `COC1=CC(=O)C(C2CC(=O)c3c(O)cc(O)cc3O2)=CC1=O` (configuration not stated), for which the “viability” value was 93.2%.
As to `Cc1c(O)cc2c(c1O)C(=O)CC(c1ccc(O)cc1)O2` (configuration not stated), the “viability” value was 94.6%.

As usually defined, the viability is a read-out of living cells in per cent, often relative to untreated cells.
